Screening results: PubChem BioAssay, several laboratories
An excerpt weighted towards active compounds, which were near 3.6% of everything screened.
Anthrax LF prot = Bacillus anthracis LF protease inhibitors, primary screen, biochemical, multiplex microsphere, MLPCN library; Lethal factor (Bacillus anthracis), P15917; multiplex microsphere protease cleavage assay; inhibition, % at 10 µM; hit rate 0.12% among 360,000; AID 588501, 2011; further: plate controls were buffer without enzyme for full effect and enzyme alone for no effect
BoNT A protease = BoNT/A light chain protease inhibitors, primary screen, biochemical, flow cytometry, MLPCN library. Botulinum neurotoxin type A light chain protease (Clostridium botulinum A str. ATCC 3502). multiplex microsphere protease substrate cleavage. inhibition, % at 10 µM. hit rate 0.17% among 360,000; further: plate controls were buffer without enzyme for full effect and enzyme alone for no effect
Autofluor counter = flagged as autofluorescent in microsphere protease counterscreen; fluorescence intensity (test concentration not listed); compound autofluorescence counterscreen, microsphere flow cytometry; hits give high values; hit rate 3.1% among 360,000; in the data active means fluorescence intensity above about 16000; inconclusive means no clear call, values can overlap the other calls
BoNT F protease = BoNT/F light chain protease inhibitors, primary screen, biochemical, flow cytometry, MLPCN library | Multiplex microsphere protease cleavage assay | hit rate 0.22% among 360,000 | Botulinum neurotoxin type F light chain protease (Clostridium botulinum) | inhibition, % at 10 µM; in the data active means inhibition above about 35%, passing the limit was not always enough; inconclusive means no clear call, values can overlap the other calls; further: plate controls were buffer without enzyme for full effect and enzyme alone for no effect
MazEF act = activators of E. coli MazEF toxin-antitoxin RNase, primary screen, biochemical, fluorescence, uHTS | Endoribonuclease toxin MazF (Escherichia coli (strain K12)), P0AE70 | FAM/BHQ RNA-DNA oligo cleavage fluorescence, 5 h | activation, % at 20 µM | hit rate 0.32% among 350,000; in the data active means activation above about 50%
Target sequence (P0AE70 whole entry, looked up): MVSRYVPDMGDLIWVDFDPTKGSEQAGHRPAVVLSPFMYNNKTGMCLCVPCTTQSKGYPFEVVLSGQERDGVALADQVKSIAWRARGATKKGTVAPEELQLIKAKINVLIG
* hit, by the source's call; ? = inconclusive; . = no result shown. Unless noted, no stated cut-off is given here; in the data, active means inhibition above about 30%; inconclusive means no clear call, values can overlap the other calls; inactive means below that.

SMILES | Anthrax LF prot | BoNT A protease | Autofluor counter | BoNT F protease | MazEF act
Cc1cccc(N(CC(=O)N2CCN(c3ccc(F)cc3)CC2)S(C)(=O)=O)c1C | 0 | -1 | 4507 | 5 | 11
O=C1NCN(C2CCCCC2)CN1 | 3 | 0 | 4090 | 1 | 7
COc1cccc(CNc2ncnc3cc(Cl)ccc23)c1 | -6 | 0 | 3495 | -6 | -7
Cc1nn(Cc2c(F)c(F)c(F)c(F)c2F)c(C)c1NC(=O)c1nn(C)cc1[N+](=O)[O-] | 1 | ? | 22913* | 1 | 2
CCCCCC(=O)Nc1ccc(N2CCN(CC)CC2)c(Cl)c1 | 2 | -2 | 23051* | -5 | 3
O=C1CC(c2ccccc2F)c2c(c3ccccc3[nH]c2=O)O1 (configuration not stated) | . | . | . | . | -4
O=C1C=CC(=O)N1c1ccc(-c2nc3ccccc3o2)cc1 | -3 | 0 | 3452 | 3 | -6
Oc1ccc(C[C@H]2CNC(=S)N2CC2CCCN2C[C@H](Cc2ccc(O)cc2)N2C[C@H](Cc3ccccc3)N(CC3CCCCC3)C2=S)cc1 (some centres not stated) | -3 | 0 | 3956 | -3 | -18
CCOC1(C(F)(F)F)NC(=O)N(Cc2ccc(OC)cc2)C1=O (configuration not stated) | -8 | 0 | 19545* | 0 | 3
CCC(C)n1c(S(=O)(=O)O)nc2ccccc21 (configuration not stated) | 1 | -1 | 22449* | 1 | -2
O=C(N/N=C/c1ccccc1Cl)c1cccc(F)c1 | -3 | -3 | 16940* | -4 | -7
O=C(CCC(NC(=O)OCc1ccccc1)C(=O)OCC(=O)N1CCCCC1)OCC(=O)N1CCCCC1 (configuration not stated) | -8 | 3 | 21055* | 6 | -4
O=C(NCc1ccc(F)cc1)c1cc(S(=O)(=O)N2CCCCC2)ccc1N1CCOCC1 | -4 | 0 | 4209 | -7 | -5
Cc1cccc(C(=O)NNC(=O)c2ccccc2Br)c1 | 6 | 1 | 3428 | 45* | 12
COc1ccc(C(CNC(=O)c2cccc(S(=O)(=O)N(C)c3ccccc3)c2)N2CCCC2)cc1 (configuration not stated) | -6 | 9 | 59722* | 27 | -27
Cn1nc(C(F)(F)F)c(C(=O)Nc2cccc(Cl)c2)c1Cl | -1 | -3 | 25124* | -9 | 0
CCCC(=O)Nc1ccc(C(=O)NNC(=O)c2cccs2)cc1 | -2 | 3 | 22535* | 3 | 3
N#Cc1ccc(C(=O)NNC(=O)c2cccc(S(=O)(=O)N3CCOCC3)c2)cc1 | -2 | -2 | 4280 | 1 | -10
O=C(Cc1cccc(NC(=O)C2CCN(C(=O)CCc3ccccc3)CC2)c1)Nc1cccc(C(=O)N2CCCCC2)c1 | 2 | 0 | 2911 | -4 | -1
O=C(Nc1ccncc1)Nc1ccc(F)cc1F | 1 | 1 | 23331* | 2 | 12
CCNc1nc(N2CCCCC2)nc(-n2nnc(C(=O)OCC)c2C)n1 | -4 | ? | 23587* | -4 | 0
CCc1sc(NS(C)(=O)=O)nc1-c1ccccc1 | -4 | -1 | 23262* | -3 | 9
Cc1ccc(S(=O)(=O)N2CCCC(C(=O)NCc3ccc4c(c3)OCO4)C2)cc1 (configuration not stated) | 0 | 0 | 3682 | 11 | 10
CC1(C(=O)NCc2ccco2)Cc2c(-c3cccc(C(F)(F)F)c3)ccnc2O1 (configuration not stated) | -3 | -1 | 3691 | 4 | .
COc1ccc(N2CCn3c2nc2c3c(=O)n(CCCc3ccccc3)c(=O)n2C)c(OC)c1 | ? | -192 | ? | -490 | 814*
SMILES | Anthrax LF prot | BoNT A protease | Autofluor counter | BoNT F protease | MazEF act
CC(=O)c1cccc(NC(=O)Cc2cccs2)c1 | -2 | 0 | 23709* | 0 | 11
CCOC(=O)C1=C(COC(=O)COc2ccc(OCC)cc2)NC(=O)NC1C (configuration not stated) | 3 | -1 | 4452 | ? | -2
O=C(Cc1c(C(=O)O)[nH]c2ccccc12)Nc1ccc2c(c1)OCO2 | -3 | 0 | 16805* | -4 | -2
Cc1ccc2c(n1)sc1c(-c3ccccc3)c(C#N)c(N)nc12 | 7 | 15 | 4249 | -16 | 52*
O=C(CCNC(=O)c1ccco1)Nc1cccc(C(F)(F)F)c1 | -1 | -1 | 5368 | -6 | -4
Cc1cc(NC(=O)CSc2ncn(-c3ccccc3)n2)no1 | -4 | 0 | 2476 | -15 | 4
COc1cccc(-c2cnc(C(O)c3ccc(C)cc3C)[nH]2)c1 (configuration not stated) | -4 | 0 | 2901 | -13 | .
Cc1cc(C)n2nc(S(=O)(=O)N(C)Cc3ccccc3)nc2n1 | 0 | ? | 19864* | 2 | -2
Nn1c(SCC(=O)Nc2ccc(F)cc2)nnc1-c1cccnc1 | 2 | ? | 19014* | 14 | -4
Cc1ccc2cc(CN(CC(C)C)C(=O)C3CCCO3)c(=O)[nH]c2c1 (configuration not stated) | -7 | 1 | 8755 | -4 | 7
Cc1cc(NC(=O)CCN2CCCCC2)ccc1Br | -3 | -4 | 3797 | -6 | -1
Cc1cc(OC(=O)c2c(Cl)cc(Cl)cc2Cl)nc(C)n1 | -5 | -1 | 16417* | 0 | -12
O=C(O)c1ccc(Cn2cc(C(F)(F)F)ccc2=O)cc1 | 2 | 0 | 2191 | 2 | 2
COc1ccc2[nH]c3c(=O)n(CCCCC(=O)N4CCCC4)c(=S)[nH]c3c2c1 | -1 | 0 | 23557* | 0 | 5
COc1ccc(-c2nnn(CC(=O)N(CC(=O)NCCC(C)C)Cc3cccs3)n2)cc1OC | -3 | ? | 16733* | -2 | -4
CCOC(=O)c1cc2nc(OCC)nc(OCC)c2[nH]1 | -6 | 0 | 3456 | -2 | -3
O=C(O)c1[nH]c2ccccc2c1NS(=O)(=O)Cc1ccccc1 | -5 | 0 | 16578* | -3 | 11
CC(=O)Nc1nc(SCc2ccc(Cl)cc2Cl)n[nH]1 | -8 | ? | 19910* | 3 | 2
CCOC(=O)C1=CCN(S(C)(=O)=O)C1c1ccc(C)cc1 (configuration not stated) | 3 | -1 | 5396 | 1 | .
Cc1cc(C)nc(N2CCCC(C(=O)Nc3nnc(C(C)(C)C)s3)C2)n1 (configuration not stated) | -1 | -1 | 4188 | -5 | 6
O=C1C2CC=CCC2C(=O)N1CC(=O)N(Cc1ccccc1)C1CCS(=O)(=O)C1 (configuration not stated) | -4 | 1 | 22395* | 4 | 6
Cc1nc(SC(C)C(=O)NC2CCCCC2C)c2c(C)c(C)sc2n1 (configuration not stated) | 0 | 1 | 5982 | 0 | 2
COCC(=O)Nc1sc2c(c1C(=O)OC)C(C(=O)OC)CC2 (configuration not stated) | -2 | -1 | 20588* | -5 | 3
CN1C(=O)Cc2cc(S(=O)(=O)N3CCN(c4cccc(Cl)c4)CC3)ccc21 | -5 | 1 | 5410 | -1 | 15
C=CCC[C@H](Cc1ccc(F)cc1)C(=O)OC[C@@H](NC(=O)[C@H](CC=C)CC(=O)NCCO)c1ccccc1 | 4 | 0 | 3992 | -7 | 3
